Screening results deposited in PubChem BioAssay by National Center for Advancing Translational Sciences (NCATS).
TGFb SMAD3 inh – TGF-b pathway inhibition | AID 588855 | Potency, µM (titrated, usually from 46.1 µM), hits mostly inhibitors | hit rate 1.2% among 410,000 | HepG2 CAGA-GFP TGF-b/SMAD3 reporter, GFP fluorescence, 18 h; TGF-beta stimulated, 500 pg/mL final; further: nearly all actives have a fitted effect of over 65% in size
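Smad-responsive CAGA-GFP expression was quantified in HEPG2 cells exposed to compounds and 500 pg/mL final TGF-beta for 18 h at 37 degrees C; unstimulated wells defined full inhibition.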
S-ASM inh – blocks human secretory acid sphingomyelinase; Potency, µM (doses to about 57.5 µM), usual class: inhibitors; placental ASM, HMU-PC fluorogenic substrate, 60 min; AID 504937; hit rate 0.006% among 340,000
Target sequence (P17405 47-631 limits assumed): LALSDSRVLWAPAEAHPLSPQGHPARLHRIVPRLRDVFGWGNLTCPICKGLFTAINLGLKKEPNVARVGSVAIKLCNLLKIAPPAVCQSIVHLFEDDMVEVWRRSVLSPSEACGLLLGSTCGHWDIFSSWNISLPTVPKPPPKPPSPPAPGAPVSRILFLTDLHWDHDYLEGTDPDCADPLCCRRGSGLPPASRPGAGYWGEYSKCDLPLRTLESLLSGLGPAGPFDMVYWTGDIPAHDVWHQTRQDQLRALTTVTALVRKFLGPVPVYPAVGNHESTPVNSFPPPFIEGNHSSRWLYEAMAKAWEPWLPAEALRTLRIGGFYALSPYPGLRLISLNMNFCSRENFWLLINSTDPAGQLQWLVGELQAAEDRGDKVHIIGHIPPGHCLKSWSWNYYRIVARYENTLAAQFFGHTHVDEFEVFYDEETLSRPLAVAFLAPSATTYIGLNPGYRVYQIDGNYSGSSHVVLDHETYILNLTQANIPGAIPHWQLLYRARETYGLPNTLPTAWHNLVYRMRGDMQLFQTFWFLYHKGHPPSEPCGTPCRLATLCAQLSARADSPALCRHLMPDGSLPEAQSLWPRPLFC
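qHTS format. ASM enzyme prepared from human placenta hydrolyses the fluorogenic substrate HMU-PC0 (9 uM final) over 60 min at 37 °C after a 10 min compound preincubation.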
DT40 TDP1 no CPT – qHTS for Inhibitors of human tyrosyl-DNA phosphodiesterase 1 (TDP1): qHTS in cells in absence of CPT. DT40 Tdp1-/- hTDP1 cells, no CPT, ATP luminescence, 48 h. Potency, µM (titrated, usually from 46.2 µM), most hits filed as inhibitors. hit rate 15% among 420,000; further: nearly all actives have a fitted effect of over 55% in size
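No-CPT arm: Tdp1-/-;hTDP1 DT40 cells (400/well) plus compounds, incubated ≥48 hr at 37 °C. Readout CellTiter-Glo luminescence.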
IL1B secr inh – blocks inflammasome-driven IL-1 beta release. THP-1 LPS/ATP IL-1B secretion, AlphaLISA, 16 h; stronger effect = lower value. activity change, % at 57.5 µM. hit rate 4.7% among 360,000. AID 743279; in the data active means activity change below about -50%; inconclusive means mostly about -30% to -49%
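THP-1 cells pretreated 1 hr with compounds (up to 57.5 uM final), then stimulated with LPS (250 ng/mL final) plus ATP (1.25 mM final); secreted IL-1B measured by AlphaLISA after 16 hr, decreased signal indicating inhibition.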
TDP1 cell CPT – growth inhibition of DT40 Tdp1-/-;hTDP1 cells with camptothecin (screen for TDP1 inhibitors) | hit rate 12% among 420,000 | AID 686979 | Potency, µM (top dose mostly 46.2 µM), most hits filed as inhibitors | chicken DT40 Tdp1-/-;hTDP1 cells + 20 nM CPT, ATP luminescence, 48 h; further: nearly all actives have a fitted effect of over 55% in size
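Cell growth measured by CellTiter-Glo luminescence after a minimum 48 h, 37 C compound exposure with 20 nM CPT in Tdp1-knockout DT40 cells stably expressing hTDP1, seeded 400/well; qHTS titration format.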
HepG2 tox – counter-screen for TGF-b inhibitors: cytotoxicity in HepG2 cells; AID 588856; hit rate 0.76% among 410,000; HepG2 CAGA-GFP viability, ATP luminescence, 18 h; Potency, µM (top dose mostly 46.1 µM), hits mostly cytotoxic
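CellTiter-Glo luminescence gave cytotoxicity after 18 hours at 37 degrees C. The cells were HepG2 CAGA-GFP in 1% FBS DMEM, stimulated with 500 pg/mL TGF-beta after compound addition. %Activity was normalised to no-cell wells (complete cell-killing) and DMSO (no toxicity), and curves were fitted and classified.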
Hits are given with their value; . = inactive; ? = inconclusive; / = not tested or not shown; [ ] = remark or other dose. Shown are actives, neighbours in structure and some others; about 19% of the full set was active somewhere. Unless noted, the call rests on the fitted dose curve; in most records, active means well fitted curve in the direction sought with a large enough effect; inconclusive means small, poorly fitted or top-dose-only effect, or another doubt; inactive means no such curve, though single readings can be large; an effect the other way counts as inactive or inconclusive.

SMILES | TGFb SMAD3 inh | S-ASM inh | DT40 TDP1 no CPT | IL1B secr inh | TDP1 cell CPT | HepG2 tox
CCc1ccc(NC(=O)c2ccc(F)c(S(=O)(=O)NC3CCCCCC3)c2)cc1 | 11µM | / | 21µM | / | ? | .
CCN(C(=O)C1CCCN(c2ncnc3c2nc2n3CCCCC2)C1)c1cccc(Cl)c1 (stereo not given) | ? | . | 10µM | . | 21µM | .
CC(=O)Nc1ccc(SCC(=O)Nc2ccc(Cl)cn2)cc1 | . | . | . | . | . | .
O=[N+]([O-])c1ccccc1S(=O)(=O)N1CCN(c2nc(-c3cccs3)nc3ccccc23)CC1 | . | / | ? | / | ? | .
COc1cc2nc(Cl)nc(N3CCCCC3)c2cc1OC | . | . | 26µM | -61 | . | .
CC(=O)Nc1cccc(-c2ccnc3c2CC(C(=O)NCC2CCOCC2)O3)c1 (stereo not given) | . | / | 2.31µM | . | 2.59µM | .
O=C(C1CCCN(S(=O)(=O)c2cnc[nH]2)C1)N1CCN(c2ccc(Cl)cc2)CC1 (stereo not given) | . | . | 18.4µM | . | 13µM | .
COc1ccc(N(CC(=O)N2CCN(c3ccc(Cl)cc3)CC2)S(=O)(=O)c2c(C)n[nH]c2C)cc1 | . | . | ? | -62 | ? | .
O=C(CCC(=O)Nc1ccccc1Cl)NNC(=O)COc1ccc([N+](=O)[O-])cc1 | . | . | . | . | . | .
COc1ccccc1/C=N/NC(=O)CSc1cc(C)nc2ccccc12 | . | . | 8.2µM | -65.6 | 7.31µM | .
CCN1CCN(Cc2ccc(NC(=O)c3ccc(C)c(NC(=O)c4cccc5[nH]ccc45)c3)cc2C(F)(F)F)CC1 | ? | . | 13µM | -98 | 12µM | .
O=C(Nc1ccc(F)cc1F)N1CCN(CCc2ccccc2)CC1 | . | . | . | . | . | .
COc1ccc(CN2CCC(=O)N([C@H](CO)CC(C)C)CC2)cc1OC | ? | . | . | . | ? | .
CCN1C(=O)CC(NC2CCN(C(=O)c3ccc(F)cc3)CC2)C1=O (stereo not given) | . | . | . | . | . | .
O=C(NCC(c1ccc2c(c1)OCO2)N1CCOCC1)c1cccc(Cl)c1 (stereo not given) | . | / | ? | / | ? | .
CC1(Oc2ccc3ccccc3c2)CCN(Cc2cccn2-c2nccs2)C1 (stereo not given) | ? | / | 23.1µM | . | 29.1µM | .
N#Cc1ccc(CN2CCC3(CCNCC3)CC2)cc1 | / | / | 18.4µM | / | ? | /
O=C(Cc1ccccc1)N(Cc1cccnc1)c1nc2ccc(F)cc2s1 | ? | / | . | / | ? | .
CCOc1ccc(N(CC(=O)NCc2ccc(C)cc2)S(=O)(=O)c2c(C)noc2C)cc1 | . | / | . | / | . | .
COc1ccc(N2C(=O)[C@@H]3C[C@H]2CN3Cc2ccc3nccnc3c2)cc1Cl | / | / | ? | / | .[9.04 µM] | /
CSCCC(NC(=O)CCC(=O)OCC(=O)[C@@]1(O)CCC2[C@@H]3CCC4=CC(=O)C=C[C@]4(C)C3[C@@H](O)C[C@@]21C)C(=O)O (stereo not given in full) | . | . | . | -55 | . | .
CC1C(=NO)C(C)C(c2ccccc2)NC1c1ccccc1 (stereo not given) | . | . | . | . | . | .
C/C(=N\NC(=O)c1c(Br)cnn1C)c1ccc(NC(=O)c2ccc(F)cc2)cc1 | . | . | . | . | ? | .
O=S(=O)(Nc1nc2ccccc2nc1Cl)c1ccc(Cl)cc1 | 13µM | . | ? | . | . | .
CCn1nccc1C(=O)Nc1cc(Cl)ccc1Cl | . | . | . | -55.3 | . | .
